Results: ChEMBL document CHEMBL1157539, “Thousands of chemical starting points for antimalarial lead identification” (Nature, 2010)

Assays:
Type in all cases: functional
Plasmodium falciparum [1] = assay: GSK_TCMDC: Inhibition of Plasmodium falciparum 3D7 in whole red blood cells, using parasite LDH activity as an index of growth. Test compounds present at 2uM
Plasmodium falciparum [2] = assay: GSK_TCMDC: Inhibition of Plasmodium falciparum Dd2 in whole red blood cells, using parasite LDH activity as an index of growth. Test compounds present at 2uM
HepG2 = assay: GSK_TCMDC: Percent inhibition of human HepG2 cell line. Test compounds present at 10uM.

SMILES	Inhibition (Plasmodium falciparum [1])	Inhibition (Plasmodium falciparum [2])	Inhibition (HepG2)
Cc1cccc(C(=O)Nc2ccnc(N(C)CCCN(C)Cc3cccc(O)c3)c2)c1.O=C(O)C(F)(F)F	94%	71%	27%
O=C(NC1CC1)c1ccc(Cn2c(SCc3cccc([N+](=O)[O-])c3)nc3ccccc3c2=O)cc1	91%	65%	12%
CN(CCCNC(=S)NC12CC3CC(CC(C3)C1)C2)CCCNc1ccnc2cc(Cl)ccc12	100%	98%	73%
CC1CCCCN1CCCNc1nc(NCc2ccccc2)c2ccccc2n1 (configuration not stated)	95%	14%	24%
Clc1ccc(/N=C(/NCCCCCCCN/C(=N\c2ccc(Cl)cc2)Nc2ccc(Cl)cc2)Nc2ccc(Cl)cc2)cc1	100%	99%	100%
Cl.Clc1ccc(CCNCCCCCCNCCc2ccc3c(c2)OCO3)cc1	91%	11%	23%
Cn1nc(-c2ccc(NC(=O)Nc3ccc4ccccc4c3)c(F)c2)c2cnc(NCCN3CCOCC3)nc21.O=C(O)C(F)(F)F	93%	3%	62%
Cc1ccc(C)c(Cn2ccc3nc(N)nc(N)c32)c1	97%	3%	65%
CN(CCN)Cc1cccc(-c2cccc(-c3nc4cc(C(F)(F)F)ccc4[nH]3)c2)c1.O=C(O)C(F)(F)F	99%	98%	22%
O=C(Nc1ccc(-c2ccccc2)cc1)Nc1cccc(OCCN2CCCC2)c1.O=C(O)C(F)(F)F	94%	14%	11%
CN(C)Cc1ccc2cc(NC(=O)c3ccc(-c4ccc(Cl)cc4)cc3)ccc2c1	92%	22%	21%
Cl.O=c1cc(NCCCNCc2ccc(Cl)c(Cl)c2)[nH]c2cc(F)cc(F)c12	100%	94%	11%
O=C(COC(=O)c1cccc(S(=O)(=O)N2CCc3ccccc32)c1)NNC(=O)c1cccs1	96%	4%	4%
CCn1c(-c2nonc2N)nc2c(-c3cccc(NC(=O)Nc4cccc(OC)c4)c3)ncc(OCCCN)c21.O=C(O)C(F)(F)F	92%	69%	1%
Nc1nccc2ccc(-c3ccncc3)cc12	96%	95%	19%
Cl.N#Cc1ccc2c(c1)CCN(CCC1CCC(NC(=O)/C=C/c3ccc4[nH]ccc4c3)CC1)CC2 (configuration not stated)	93%	27%	2%
c1cc2[nH]c(CCCc3nc4cc(C5=N[C@H]6CCCC[C@H]6N5)ccc4[nH]3)nc2cc1C1=N[C@@H]2CCCC[C@@H]2N1	85%	84%	10%
CCOc1cc(C(=O)NCCCN2CCCCC2C)ccc1-c1nc2cc(Cl)ccc2[nH]1 (configuration not stated)	89%	0%	2%
CCC1CN2CCc3c([nH]c4ccccc34)[C@@H]2C[C@@H]1CC1NCCc2cc(OC)c(OC)cc21.Cl (some centres not stated)	100%	67%	33%
Cl.O=C1CSc2ccc(CNC3CCN(CCc4c(Cl)cnc5ccc(F)cc45)CC3)nc2N1	98%	52%	21%
OC(COCc1ccc(-c2ccccc2)cc1)CN1CCCCC1 (configuration not stated)	99%	75%	13%
CCCN(Cc1nnc(-c2cccs2)o1)C(=O)C1COc2ccccc2O1 (configuration not stated)	87%	49%	1%
CC=CC(=O)N1CCN(c2nccc(-c3ccc(C(C)(C)C)cc3)n2)CC1	95%	70%	20%
CCN1CCN(C(=O)NC(C(=O)N(C)Cc2ccc(-c3ccc(C(F)(F)F)cc3)cc2)c2cccs2)C(=O)C1=O (configuration not stated)	99%	95%	0%
CCCCCCN1CCC(NCc2cccc3ccccc23)CC1.O=C(O)C(F)(F)F	95%	12%	21%
CCOC(=O)c1ccc(NC(=O)Nc2ccc(-c3cccc(-c4nc5cc(F)ccc5[nH]4)c3)cc2)cc1	100%	100%	98%
CCN1CCN(CCNc2c3ccccc3nc3ccccc23)CC1.Cl	93%	8%	45%
Cc1cccc2nc(-c3cccc(-c4cccc(NC(=O)C(C)CN5CCN(C)CC5)c4)c3)[nH]c12 (configuration not stated)	99%	99%	17%
CC(=NNC(S)=Nc1ccccc1Cl)c1ccccn1	100%	99%	69%
